Most compounds without a hit are left out; they make up all but 18% or so of the library.
HepG2 tox = kills HepG2 cells in TGF-b inhibitor counter-screen | Potency, µM (top dose mostly 46.1 µM), for inactives: at the highest dose activity change, negative = cytotoxicity, actives largely listed as cytotoxic | AID 588856 | HepG2 CAGA-GFP viability, ATP luminescence, 18 h | 410,000 tested, 0.76% active; further: potency means the concentration at half of the fitted maximal effect
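CellTiter-Glo luminescence gave cytotoxicity after 18 hours at 37 degrees C. The cells were HepG2 CAGA-GFP in 1% FBS DMEM, stimulated with 500 pg/mL TGF-beta after compound addition. %Activity was normalised to no-cell wells (complete cell-killing) and DMSO (no toxicity), and curves were fitted and classified.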
DT40 TDP1 no CPT = qHTS for Inhibitors of human tyrosyl-DNA phosphodiesterase 1 (TDP1): qHTS in cells in absence of CPT; AID 686978, 2013; DT40 Tdp1-/- hTDP1 cells, no CPT, ATP luminescence, 48 h; Potency, µM (titrated, usually from 46.2 µM), for the others: top-dose activity change, negative = growth inhibition, hits mostly inhibitors; 420,000 tested, 15% active; further: potency means the concentration at half of the fitted maximal effect; on the % scale 0 is the no-effect control and ±100 the full control effect; nearly all actives have a fitted effect of over 55% in size
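Readout: luminescence from CellTiter-Glo after 30 min in the dark at RT. Cells: DT40 Tdp1-/- with stable hTDP1, 400/well. Exposure: compounds alone, ≥48 hr, 37 °C.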
TDP1 inh = inhibitors of human tyrosyl-DNA phosphodiesterase TDP1. recombinant TDP1, AlphaScreen DNA substrate cleavage. Potency, µM (doses to about 130 µM), without a hit: at the highest dose activity change, negative = inhibition, hits mostly inhibitors. 350,000 tested, 0.28% active. AID 485290; further: potency means the concentration at half of the fitted maximal effect; on the % scale 0 is the no-effect control and ±100 the full control effect; nearly all actives have a fitted effect of over 40% in size
Target sequence (Q9NUW8 whole entry, looked up): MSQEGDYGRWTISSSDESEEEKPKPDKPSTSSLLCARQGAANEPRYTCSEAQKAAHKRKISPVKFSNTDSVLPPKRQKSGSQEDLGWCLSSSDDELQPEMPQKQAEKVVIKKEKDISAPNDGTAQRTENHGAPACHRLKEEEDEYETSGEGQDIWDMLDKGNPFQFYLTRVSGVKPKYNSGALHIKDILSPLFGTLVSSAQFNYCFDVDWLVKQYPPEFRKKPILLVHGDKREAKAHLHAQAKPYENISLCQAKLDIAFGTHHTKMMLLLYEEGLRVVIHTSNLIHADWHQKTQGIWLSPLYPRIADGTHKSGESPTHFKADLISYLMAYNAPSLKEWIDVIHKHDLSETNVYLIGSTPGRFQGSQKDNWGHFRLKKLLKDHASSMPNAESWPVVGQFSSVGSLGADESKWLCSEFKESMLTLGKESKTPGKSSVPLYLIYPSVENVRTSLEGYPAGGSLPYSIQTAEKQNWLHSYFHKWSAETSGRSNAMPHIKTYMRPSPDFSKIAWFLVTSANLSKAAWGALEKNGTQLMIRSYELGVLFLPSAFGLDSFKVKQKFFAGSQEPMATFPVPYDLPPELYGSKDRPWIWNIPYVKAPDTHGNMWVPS
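Enzyme-compound mixtures sat 15 min at room temperature, followed by a 5 min reaction with 15 nM final substrate and 10 min with AlphaScreen beads. Recombinant human Tdp1 was used at 1 nM final.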
DT40 TDP1 CPT = DT40-hTDP1 cell growth loss with CPT; Potency, µM (top dose mostly 46.2 µM), for inactives: at the highest dose activity change, negative = growth inhibition, most hits filed as inhibitors; chicken DT40 Tdp1-/-;hTDP1 cells + 20 nM CPT, ATP luminescence, 48 h; AID 686979; 420,000 tested, 12% active; further: potency means the concentration at half of the fitted maximal effect; on the % scale 0 is the no-effect control and ±100 the full control effect; nearly all actives have a fitted effect of over 55% in size
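Chicken DT40 Tdp1-/- cells complemented with human TDP1, 400 cells/well, exposed to compounds plus 20 nM camptothecin for at least 48 h at 37 C; viability read as ATP content by CellTiter-Glo luminescence.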
IL-1B inflam inh = inhibitors of inflammasome signaling (IL-1 beta secretion). THP-1 LPS/ATP IL-1B secretion, AlphaLISA, 16 h; stronger effect = lower value. activity change, % at 57.5 µM. 360,000 tested, 4.7% active. AID 743279; in the data active means activity change below about -50%; inconclusive means mostly about -30% to -49%; further: on the % scale 0 is the no-effect control and ±100 the full control effect
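THP-1 cells pretreated 1 hr with compounds (up to 57.5 uM final), then stimulated with LPS (250 ng/mL final) plus ATP (1.25 mM final); secreted IL-1B measured by AlphaLISA after 16 hr, decreased signal indicating inhibition.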
TGFb SMAD3 inh = inhibitors of TGF-b signaling | 410,000 tested, 1.2% active | Potency, µM (highest dose often 46.1 µM), inactives show at the highest dose activity, negative = inhibition, actives largely listed as inhibitors | HepG2 CAGA-GFP TGF-b/SMAD3 reporter, GFP fluorescence, 18 h; TGF-beta stimulated, 500 pg/mL final | AID 588855; further: potency means the concentration at half of the fitted maximal effect; on the % scale 0 is the no-effect control and ±100 the full control effect; nearly all actives have a fitted effect of over 65% in size
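Read-out: total well GFP (ex488/em500-530) summed from mean per-cell fluorescence. Cells: HEPG2 CAGA-GFP, 1% FBS DMEM, 18 h at 37 degrees C with 500 pg/mL final TGF-beta. Unstimulated wells served as the full-inhibition control; stimulated DMSO wells = 0%.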
Starred values were filed as active, the others as inactive. Unless noted, the call rests on the fitted dose curve; in most records, active means well fitted curve in the direction sought with a large enough effect; inconclusive means small, poorly fitted or top-dose-only effect, or another doubt; inactive means no such curve, though single readings can be large; an effect the other way counts as inactive or inconclusive.

O=C(C1CCC(Cn2c(=O)[nH]c3ccccc3c2=O)CC1)N1CCN(c2ccccc2)CC1 (stereo not given) was read as HepG2 tox -20.4%, DT40 TDP1 no CPT -28.1%, TDP1 inh 2.6%, DT40 TDP1 CPT -13.2%, IL-1B inflam inh -15.6 and TGFb SMAD3 inh -12.7%.
CS(=O)(=O)N1CCC2(CC1)CN(c1ccccc1)C2 was read as DT40 TDP1 no CPT inconclusive and DT40 TDP1 CPT -16.8%.
Screening CCOC(=O)c1sc(NC(=O)C(CC)OC(=O)c2ccco2)nc1C (stereo not given) returned HepG2 tox -43.1%, DT40 TDP1 no CPT -16.5%, DT40 TDP1 CPT -11.3%, IL-1B inflam inh -83.7* and TGFb SMAD3 inh -17.3%.
For Cc1ccc(NC(=O)Cn2c(=O)n(Cc3ccc4c(c3)OCO4)c(=O)c3ccc(C(=O)NC4CCCCC4)cc32)c(C)c1 the results were HepG2 tox 2.7%, DT40 TDP1 no CPT inconclusive, TDP1 inh -2.3%, DT40 TDP1 CPT 2.06µM* and TGFb SMAD3 inh 13.7%.
`O=C(CCC(=O)N1CCN(c2ccccn2)CC1)c1cccs1` gave HepG2 tox -11.0%, DT40 TDP1 no CPT -18.8%, TDP1 inh 2.1%, DT40 TDP1 CPT inconclusive, IL-1B inflam inh -28.3 and TGFb SMAD3 inh -2.5%.
Cc1ccc2nc(SCc3nnc(-c4cccs4)o3)[nH]c2c1 was read as HepG2 tox 0.1%, DT40 TDP1 no CPT 11.6µM*, TDP1 inh 0.0%, DT40 TDP1 CPT inconclusive, IL-1B inflam inh 2.9 and TGFb SMAD3 inh 20.1%.
Screening CCCCCc1cc[n+](CC(=O)c2ccccc2)cc1 returned HepG2 tox -32.4%, DT40 TDP1 no CPT inconclusive, DT40 TDP1 CPT inconclusive and TGFb SMAD3 inh 0.5%.
For CN(C)S(=O)(=O)c1ccc(C(=O)Nc2ccc3nc(N4CCOCC4)sc3c2)cc1 the results were HepG2 tox -7.6%, DT40 TDP1 no CPT inconclusive, TDP1 inh 1.9%, DT40 TDP1 CPT inconclusive, IL-1B inflam inh 28.5 and TGFb SMAD3 inh 10.0%.
CC(NC(=O)c1ccccc1)c1nnc(SCC(=O)Nc2nnc(C3CC3)s2)n1C (stereo not given) was read as HepG2 tox -2.0%, DT40 TDP1 no CPT -5.2%, DT40 TDP1 CPT 10.5%, IL-1B inflam inh 22.8 and TGFb SMAD3 inh -16.5%.
Screening Cc1ccc2c(c1)C=CC(C)(C)S2=O (stereo not given) returned HepG2 tox 0.2%, DT40 TDP1 no CPT -3.6%, TDP1 inh 2.6%, DT40 TDP1 CPT -3.6%, IL-1B inflam inh 10.4 and TGFb SMAD3 inh 7.4%.
CCCn1c(SCC(=O)c2ccc3c(c2)NC(=O)CO3)nc2ccccc21 was read as HepG2 tox 7.8%, DT40 TDP1 no CPT 9.2µM*, TDP1 inh 3.4%, DT40 TDP1 CPT 10.3µM*, IL-1B inflam inh 29.8 and TGFb SMAD3 inh 2.9%.
Cc1cn([C@H]2C[C@H](O)[C@@H](/C=C/C(=O)NCCN3CCOCC3)O2)c(=O)[nH]c1=O was read as HepG2 tox -0.3%, DT40 TDP1 no CPT 12.2%, DT40 TDP1 CPT -11.6%, IL-1B inflam inh 33.8 and TGFb SMAD3 inh -4.7%.
`O=C(COc1ccc2ccc(=O)oc2c1)Nc1ccc(N2CCCCC2)cc1` gave HepG2 tox 0.5%, DT40 TDP1 no CPT 18.4µM*, TDP1 inh 7.5%, DT40 TDP1 CPT inconclusive, IL-1B inflam inh -19.7 and TGFb SMAD3 inh 9.7%.
For Cc1cccc(-c2c(NC(=O)c3ccco3)oc3c(C)cccc3c2=O)c1 the results were HepG2 tox -4.9%, DT40 TDP1 no CPT 25.9µM*, TDP1 inh 3.1%, DT40 TDP1 CPT inconclusive, IL-1B inflam inh -8.9 and TGFb SMAD3 inh 2.4%.

Source: PubChem (National Center for Advancing Translational Sciences (NCATS))
